An excerpt weighted towards active compounds, which were near 32% of everything screened.
CYP2C19 inhib: blocks human cytochrome P450 2C19. P33261. inhibition, % at 5 µM. CYP2C19 Supersomes, luciferin-H EGE luminescence, 30 min. 21% of 96,000 active;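 active = CYP2C19 inhibition above a set limit at 5 µM in the primary screen, cut at about 50% in these data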
CYP2C19 act: activators of human cytochrome P450 2C19. 96,000 tested, under 10 active. activation factor at 5 µM. recombinant CYP2C19, luciferin-H EGE luminescence; hits give high values; 0 = fully inhibited enzyme, 1 = untreated enzyme. P33261. AID 1025;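 active = activation factor of at least 2 at 5 µM in the primary screen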
PostGolgi ctrl: growth of the yeast control strain, post-Golgi counter-screen; AID 738; inhibition, % at 10 µM; efflux-deficient yeast background strain, growth absorbance A615, 16 h; 5% of 98,000 active
PostGolgi yeast: growth inhibition of a yeast mutant, post-Golgi transport screen. inhibition, % at 10 µM. post-Golgi transport phenotypic cell assay. 0.9% of 98,000 active;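 note: yeast cells grown in 1536-well plates; yeast grown about 18 h at 30C before absorbance read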
CYP2C9 activ: CYP2C9 (human) activation. P11712. recombinant CYP2C9, luciferin-H conversion, luminescence; hits give high values; factor 1 = untreated enzyme, 0 = blocked. activation factor at 5 µM. 1.4% of 96,000 active. AID 1024;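 active = activation factor of 2 or more for CYP2C9 at a 5 µM dose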
Target sequence (P11712 whole entry, looked up): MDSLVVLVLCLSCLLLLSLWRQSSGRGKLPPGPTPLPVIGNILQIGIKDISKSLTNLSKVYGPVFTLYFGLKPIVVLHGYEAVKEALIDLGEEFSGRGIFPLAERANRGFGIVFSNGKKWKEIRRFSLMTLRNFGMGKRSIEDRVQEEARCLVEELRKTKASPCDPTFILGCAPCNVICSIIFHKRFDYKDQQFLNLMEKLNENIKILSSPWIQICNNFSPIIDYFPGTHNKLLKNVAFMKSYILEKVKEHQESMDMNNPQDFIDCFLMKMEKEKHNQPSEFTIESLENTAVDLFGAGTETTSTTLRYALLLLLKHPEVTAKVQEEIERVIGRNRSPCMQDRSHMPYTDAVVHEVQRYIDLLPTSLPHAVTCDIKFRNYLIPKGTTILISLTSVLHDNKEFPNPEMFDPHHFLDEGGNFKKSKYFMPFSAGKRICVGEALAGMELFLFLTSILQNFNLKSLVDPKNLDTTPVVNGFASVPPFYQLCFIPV
CYP2C9 inh: human CYP2C9 inhibition. inhibition, % at 5 µM. P11712. 20% of 96,000 active. CYP2C9 Supersomes, luciferin-H conversion, luminescence;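 active = blocking of liver enzyme CYP2C9 beyond about 50% at 5 µM, limit read from the data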
A number is an active result. Cut-off read from the data, not from the text of the source, unless noted: active = inhibition above about 30%; inactive = the rest.

Screening CN(C)CC(C)(C)CNS(=O)(=O)CC12CCC(CC1=O)C2(C)C (configuration not stated) returned CYP2C19 inhib inactive, CYP2C19 act inactive, PostGolgi ctrl inactive, PostGolgi yeast inactive, CYP2C9 activ inactive and CYP2C9 inh inactive.
For O=C(NCc1ccccc1)c1ccc(-c2ccc(F)cc2)o1 the results were CYP2C19 inhib 55, CYP2C19 act inactive, PostGolgi ctrl 31, PostGolgi yeast inactive, CYP2C9 activ inactive and CYP2C9 inh 56.
Screening Cc1cccc(OCCCCc2c(C)n[nH]c2C)c1C returned CYP2C19 inhib 88, CYP2C19 act inactive, PostGolgi ctrl 38, PostGolgi yeast inactive, CYP2C9 activ inactive and CYP2C9 inh 74.
CCOC(=O)N1CCN(C(=O)c2c(O)c3cccc4c3n(c2=O)CC4)CC1 was read as CYP2C19 inhib inactive, CYP2C19 act inactive, PostGolgi ctrl inactive, PostGolgi yeast inactive, CYP2C9 activ inactive and CYP2C9 inh inactive.
For Cc1sc2ncnc(N(C)Cc3cccs3)c2c1C the results were CYP2C19 inhib inactive, CYP2C19 act inactive, PostGolgi ctrl inactive, PostGolgi yeast inactive, CYP2C9 activ inactive and CYP2C9 inh inactive.
CC1CCCN(Cc2cccc(Oc3ccccc3)c2)C1 (configuration not stated) was read as CYP2C19 inhib 67, CYP2C19 act inactive, PostGolgi ctrl inactive, PostGolgi yeast inactive, CYP2C9 activ inactive and CYP2C9 inh inactive.
Screening COc1cccc(NC(=O)c2oc3ccccc3c2NC(=O)C(C)(C)C)c1 returned CYP2C19 inhib inactive, CYP2C19 act inactive, PostGolgi ctrl inactive, PostGolgi yeast inactive, CYP2C9 activ inactive and CYP2C9 inh 81.
CCOC(=O)COn1c(=O)c(C)[n+]([O-])c2ccccc21 was read as CYP2C19 inhib inactive, CYP2C19 act inactive, PostGolgi ctrl inactive, PostGolgi yeast inactive, CYP2C9 activ inactive and CYP2C9 inh inactive.
C/C(N)=C(/C#N)C(=O)CSc1nc2ccccc2[nH]1 was read as CYP2C19 inhib 71, CYP2C19 act inactive, PostGolgi ctrl inactive, PostGolgi yeast inactive, CYP2C9 activ inactive and CYP2C9 inh inactive.
`O=C(N/N=C\c1ccc(F)cc1)c1cc(OCC(F)(F)F)ccc1OCC(F)(F)F` gave CYP2C19 inhib inactive, CYP2C19 act inactive, PostGolgi ctrl inactive, PostGolgi yeast inactive, CYP2C9 activ inactive and CYP2C9 inh inactive.
Screening CCCCn1c(N)c(N(CCOC)C(=O)CSc2nc3ccc(C)cc3[nH]2)c(=O)[nH]c1=O returned CYP2C19 inhib inactive, CYP2C19 act inactive, PostGolgi ctrl inactive, PostGolgi yeast inactive, CYP2C9 activ inactive and CYP2C9 inh inactive.
`COC(=O)CSc1nc2cc3c(cc2cc1C#N)OCO3` gave CYP2C19 inhib inactive, CYP2C19 act inactive, PostGolgi ctrl inactive, PostGolgi yeast inactive, CYP2C9 activ inactive and CYP2C9 inh inactive.
For Cc1ccc(C)c(NC(=O)Cn2nc(-c3ccccc3)nc2-c2ccccc2)c1 the results were CYP2C19 inhib inactive, CYP2C19 act inactive, PostGolgi ctrl inactive, PostGolgi yeast inactive, CYP2C9 activ inactive and CYP2C9 inh inactive.
For Cc1nc2ccc(NC(=O)NCCO)cc2s1 the results were CYP2C19 inhib inactive, CYP2C19 act inactive, PostGolgi ctrl inactive, PostGolgi yeast inactive, CYP2C9 activ inactive and CYP2C9 inh inactive.
`Cn1c2ccccc2c2nnc(SC3CCOC3=O)nc21` (configuration not stated) gave CYP2C19 inhib inactive, CYP2C19 act inactive, PostGolgi ctrl inactive, PostGolgi yeast inactive, CYP2C9 activ inactive and CYP2C9 inh inactive.
Screening O=C(CSc1nnc(SCc2ccc(Cl)cc2)s1)N1CCN(C(=O)c2ccco2)CC1 returned CYP2C19 inhib inactive, CYP2C19 act inactive, PostGolgi ctrl inactive, PostGolgi yeast inactive, CYP2C9 activ inactive and CYP2C9 inh 55.
For CCCCNC(=O)Nc1ccnn1C1CCCCC1 the results were CYP2C19 inhib 56.8, CYP2C19 act inactive, PostGolgi ctrl inactive, PostGolgi yeast inactive, CYP2C9 activ inactive and CYP2C9 inh inactive.
For Cc1cc(NC(=O)COC(=O)c2cccc(S(=O)(=O)N3CCOCC3)c2)no1 the results were CYP2C19 inhib inactive, CYP2C19 act inactive, PostGolgi ctrl inactive, PostGolgi yeast inactive, CYP2C9 activ inactive and CYP2C9 inh inactive.
O=C(c1cccc(COCC(F)(F)C(F)F)c1)N1CCN(c2ccccc2)CC1 was read as CYP2C19 inhib inactive, CYP2C19 act inactive, PostGolgi ctrl inactive, PostGolgi yeast inactive, CYP2C9 activ inactive and CYP2C9 inh inactive.
`COc1ccc(SCc2noc(C(=O)NC(C)C)c2C(=O)O)cc1` gave CYP2C19 inhib inactive, CYP2C19 act inactive, PostGolgi ctrl inactive, PostGolgi yeast inactive, CYP2C9 activ inactive and CYP2C9 inh inactive.
For Cc1cccc(OCCCCCn2ccnc2)c1C the results were CYP2C19 inhib 100, CYP2C19 act inactive, PostGolgi ctrl inactive, PostGolgi yeast inactive, CYP2C9 activ inactive and CYP2C9 inh 100.
Screening COc1cccc(=O)c2c(C)n(-c3cc(C)cc(C)c3)c(C)c12 returned CYP2C19 inhib 82, CYP2C19 act inactive, PostGolgi ctrl 47, PostGolgi yeast inactive, CYP2C9 activ inactive and CYP2C9 inh 82.
O=C(NCC1CCCO1)c1ccccc1-c1nc(-c2ccccc2)no1 (configuration not stated) was read as CYP2C19 inhib inactive, CYP2C19 act inactive, PostGolgi ctrl inactive, PostGolgi yeast inactive, CYP2C9 activ inactive and CYP2C9 inh 58.
O=C(Nc1ccccc1)N1CCCC(c2nc(-c3ccc(F)cc3)no2)C1 (configuration not stated) was read as CYP2C19 inhib inactive, CYP2C19 act inactive, PostGolgi ctrl inactive, PostGolgi yeast inactive, CYP2C9 activ inactive and CYP2C9 inh inactive.
Screening COC(=O)CCC(=O)Nc1ccc(OC)cc1 returned CYP2C19 inhib inactive, CYP2C19 act inactive, PostGolgi ctrl inactive, PostGolgi yeast inactive, CYP2C9 activ inactive and CYP2C9 inh inactive.
`C=CCn1c(SCC(=O)Nc2ccccc2CC)nnc1-c1ccncc1` gave CYP2C19 inhib 91, CYP2C19 act inactive, PostGolgi ctrl inactive, PostGolgi yeast inactive, CYP2C9 activ inactive and CYP2C9 inh inactive.
Screening CC1CCCN(C(=O)c2ccc3c(c2NCCO)C(=O)c2ccccc2C3=O)C1 (configuration not stated) returned CYP2C19 inhib 59, CYP2C19 act inactive, PostGolgi ctrl inactive, PostGolgi yeast inactive, CYP2C9 activ inactive and CYP2C9 inh inactive.
COc1ccc(-c2ccc(-c3nnn(CC(C)=O)n3)cc2)cc1 was read as CYP2C19 inhib inactive, CYP2C19 act inactive, PostGolgi ctrl inactive, PostGolgi yeast inactive, CYP2C9 activ inactive and CYP2C9 inh inactive.
Screening CC(C)C1CC(O)(C2(O)CCCCC2)ON1 (configuration not stated) returned CYP2C19 inhib inactive, CYP2C19 act inactive, PostGolgi ctrl inactive, PostGolgi yeast inactive, CYP2C9 activ inactive and CYP2C9 inh inactive.
For CC1C(=O)C(C)C(c2ccco2)NC1c1ccco1 (configuration not stated) the results were CYP2C19 inhib 94, CYP2C19 act inactive, PostGolgi ctrl inactive, PostGolgi yeast inactive, CYP2C9 activ inactive and CYP2C9 inh inactive.
c1ccc(N2CCN(c3ncnc4scc(-c5cccs5)c34)CC2)cc1 was read as CYP2C19 inhib 96, CYP2C19 act inactive, PostGolgi ctrl 47, PostGolgi yeast inactive, CYP2C9 activ inactive and CYP2C9 inh 97.
